# tim10-1 inh: inhibits growth of tim10-1 mutant yeast; inhibition, % at 20 µM; S. cerevisiae tim10-1 ts strain growth, BacTiter-Glo, 24 h; 330,000 tested, 2.2% active;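 active means inhibition of at least 40%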;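 further: mutant grown at 25 °C; 0% = DMSO wells with yeast and 100% = wells holding no yeast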
# NALP3 yeast inh: NALP3 inhibition in yeast; inhibition, % at 10 µM; AID 2825; Yeast reconstituted NLRP3/ASC/caspase-1, beta-gal luminescence, 24 h; 330,000 tested, 0.39% active;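 active means inhibition of 50% or more; inactive means inhibition below 50%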;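 further: plate controls were induced DMSO wells for no effect and uninduced yeast grown without galactose for full effect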
# V-ATPase pHluor: yeast V-ATPase proton transport regulation by pHLuorin; S. cerevisiae, pHLuorin cytosolic pH fluorescence; response, % at 10 µM; 350,000 tested, 0.37% active; in the data active means response mostly above about 7.3%, no sharp cut-off; inactive means mostly below about 5.4%; further: actives read high
# tim23-1 inh: inhibits growth of tim23-1 mutant yeast. AID 463212. inhibition, % at 20 µM. 330,000 tested, 1.3% active. S. cerevisiae tim23-1 growth, BacTiter-Glo luminescence, 24 h;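 active means growth inhibition of the mutant yeast at or above 50%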;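 further: temperature-sensitive mutant grown at 25 °C; plate controls were DMSO-treated mutant yeast for no effect and medium wells lacking yeast for full effect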
# TIM10 inh: TIM10 yeast growth inhibition | 330,000 tested, 1.4% active | inhibition, % at 10 µM | S. cerevisiae TIM10 strain growth, BacTiter-Glo luminescence, 24 h;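 active means inhibition of 40% or more at the single tested concentration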;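 further: wild-type TIM10 isogenic control strain grown at permissive 25 °C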
# NALP1 yeast inh: NALP1 inhibition | S. cerevisiae NALP1/ASC/caspase-1 growth, X-gal OD620, 72 h | inhibition, % at 10 µM | 280,000 tested, 0.61% active; in the data active means inhibition mostly above about 24%, no sharp cut-off; inactive means mostly below about 32%
# tim10-1 conf: confirmation of tim10-1 mutant yeast growth inhibitors; shares compounds with tim10-1 inh; S. cerevisiae tim10-1 ts strain growth, BacTiter-Glo, 24 h; inhibition, % at 20 µM; 7,400 tested, 56% active; AID 463213;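 active means inhibition of yeast growth at or above a set limit in either of two repeat tests at 20 µM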;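 further: tim10-1 mutant grown at permissive 25 °C to find synthetic lethal compounds; 0% = DMSO yeast wells and 100% = medium wells without yeast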
# tim10 confirm: confirmation of TIM10 yeast growth inhibitors; 4,600 tested, 63% active; shares compounds with TIM10 inh; inhibition, % at 10 µM; AID 463215; S. cerevisiae tim10 strain growth, BacTiter-Glo luminescence, 24 h;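 active means inhibition of yeast growth at or above a set limit in either of two replicates at 10 µM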;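 further: this counterscreen used the strain with wild-type TIM10; 0% = yeast with DMSO and 100% = medium wells lacking yeast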
# tim23-1 conf: confirmation of tim23-1 mutant yeast growth inhibitors. shares compounds with tim23-1 inh. S. cerevisiae tim23-1 growth, BacTiter-Glo luminescence, 24 h. inhibition, % at 20 µM. 4,400 tested, 83% active;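 active means inhibition above about 39% in either of two replicate wells at 20 µM, limit read from the data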;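 further: temperature-sensitive tim23-1 mutant grown at 25 °C; 0% = DMSO wells with yeast and 100% = medium wells without yeast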
# Starred values were filed as active, the others as inactive; x = no result given. A selection: hits, their analogues and other compounds. The true share with any hit is near 4.2%.
SMILES,tim10-1 inh,NALP3 yeast inh,V-ATPase pHluor,tim23-1 inh,TIM10 inh,NALP1 yeast inh,tim10-1 conf,tim10 confirm,tim23-1 conf
Cc1ccc(N=C2NC(=O)/C(=C\c3ccsc3)S2)c(C)c1,52*,30,0,58*,47*,7,30,-13,66*
Nc1ccc2c(c1)C(=NO)c1cc([N+](=O)[O-])ccc1-2,x,x,0,x,x,x,x,x,x
NNC(=O)/C(=N/Nc1ccccc1)S(=O)(=O)c1ccc(Cl)cc1,56*,15,-4,69*,17,26,49*,x,59*
COc1cccc(CNC(=O)COC(=O)c2nc(Cl)c(Cl)c(Cl)c2Cl)c1,56*,-10,1,60*,37,x,46*,x,57*
COc1ccccc1-n1cc(-c2ccccc2)[nH]c1=S,11,5,-2,46,31,-3,x,x,x
CC(C)(C)c1ccc(S(=O)(=O)N2CCN(CCC#N)CC2)cc1,50*,10,-2,51*,17,25,27,x,37
COC(=O)c1ccccc1-c1ccc(C(c2c(C)[nH][nH]c2=O)c2c(C)[nH][nH]c2=O)o1,56*,8,1,54*,46*,-1,36*,36*,48*
COc1cccc(C(=O)Nc2ccc(Cl)c(C(F)(F)F)c2)c1,64*,11,-3,68*,61*,31,57*,50*,75*
COc1ccc(C(=O)N2CCCN(C)CC2)cc1S(=O)(=O)N(C)Cc1ccccc1,3,24,0,12,5,x,x,x,x
CCCc1cc(-c2nc(-c3ccc(Br)cc3)cs2)ccn1,33,-24,-2,32,24,-33,x,x,x
CC(Oc1ccc(Cl)cc1Cl)C(=O)NC1=NN(c2ccccc2)C(=O)C1 (centres undefined),52*,9,-3,61*,11,7,33*,x,-52
Cc1cc(C)c2sc(NC(=O)C3CC3)nc2c1,47*,45,1,61*,42*,11,32*,34*,65*
O=C(CCc1ccccc1)Nc1cc(C(=O)O)cc(C(=O)O)c1,-5,8,2,5,11,-9,x,x,x
N/C(=N\OC(=O)CCCc1ccccc1)c1ccc(Br)cc1,25,7,2,19,23,12,x,x,x
N#C/C(=C\c1ccc(Cl)c([N+](=O)[O-])c1)c1ccccn1,54*,43,2,60*,64*,19,66*,73*,69*
Cc1ccc(O)c(N=Cc2cc(Cc3ccccc3)cc([N+](=O)[O-])c2O)c1,52*,38,-1,51*,37,25,29,x,61*
Cn1c(SCC(=O)c2ccc(F)cc2)nc2cccnc21,13,18,2,13,16,13,x,x,x
COCCn1c(-c2ccccc2)csc1=Nc1cccnc1,12,8,0,30,4,-16,x,x,x
COc1ccccc1OCc1cc(C(=O)N2CCN(C)C(c3ccccc3)C2)no1 (centres undefined),52*,36,-1,55*,29,0,27,x,37
COc1cc(/C=C(\C#N)C(=O)NCC2CCCO2)ccc1OC(=O)c1ccco1 (centres undefined),40*,12,-1,64*,34,x,34*,x,53*
Cc1ccc(-c2csc(=S)[nH]2)cc1,20,6,4,27,19,-4,x,x,x
CSc1ncccc1C(=O)Nc1ccccc1N1CCOCC1,16,10,1,18,7,x,x,x,x
N#CC1=C(N)OC(c2ccccc2)=C(C#N)C1c1ccc2c(c1)OCO2 (centres undefined),62*,-16,-1,72*,82*,13,56*,71*,75*
